This is an account of results in article PMC12864922, “TDP-43 directly inhibits mRNA accumulation in neurites through modulation of mRNA stability”.

Over roughly 9,900 sequences, “r (bound/input frequency ratio)” has its median near 0.7; the highest 2% begin near 6.5. Shown is part of a subset that was picked to be rich in the highest values.

B1: ENSMUSG00000061578.522|Ksr2 (ssRNA)
RNA: GGGAGUUCUACAGUCCGACGAUCGCUUCGAUAUCCGCAUGCUAGGAGCUCUUGCCUAACACACACCAAGCCCCAAGUUCCAUCCCCAGUCCCACACAAACCAGAUAUGAUGGUGUGUGCCUAUGUCCCCCACACACGAGAGAGCUGGAGGCAGGAGGAUCAGAAGUUCAGGGCCAUCCUUAAUCAUACAGUGAGCUUGAGAGCAACCUGGGCUACAUGUGACCCUAAUAACUUUUGUAAAUUCAGCACACUUGGCACCUCACACUCCAUGUCCAUAUACUGCAUGUGCCACACACACACACACCUCUUGCGGUCGCACUAGUGUGGAAUUCUCGGGUGUCAAGG
B2: ENSMUSG00000028439.215|Fam219a (ssRNA)
RNA: GGGAGUUCUACAGUCCGACGAUCGCUUCGAUAUCCGCAUGCUAACCUGGGUUCUGGUCCCAGCCUCGGCAUUCUCCCUGAGCUCCUAAGCAAUUCCCAGGCUUCUCUAGGGCUUCAGUUCUCACAACUGGAAAAUAAAGAGUAGCUGACAUCACCGACAGAGUCUUUUCAUACCAGAAGGAAUUUCUUCACAGGAGUUUCUGCAAAAGACUAUGACAUCUGUGUGUCUGUGGUCUCACGAGGUACCUGGAGGUGUAUGUGCACGGACAUGGGAAGUACGUGAAGAUUUAUUUCGGGAAAAGUGCUCUUGCGGUCGCACUAGUGUGGAAUUCUCGGGUGUCAAGG
B3: ENSMUSG00000022095.99|Fam160b2 (ssRNA)
RNA: GGGAGUUCUACAGUCCGACGAUCGCUUCGAUAUCCGCAUGCUAGCCCCCUCUUCCUGCUCUACCCUCCUGGAGGCUGUUGCAAAAUUCCCAACUGCCUCCUGGCAGAGGCCCAAAGUAUGCUCUGCGCCCAGGCGGGGGCAGCUGCUAACAAGAGCCCUGGCGCAGCUGCAGCCAGGGCAGGCGAGAGCCUUGGAGCUGGGUGCCAGGCUCCAGCUCCAGCUCCAGCUGGUUCCUCUCUGGCGCCUUCUGAACCCGUCUCAGCAAGUCCGAAACACCUGGGCAGAGAGGUCAUUGACCAGGGACUCUUGCGGUCGCACUAGUGUGGAAUUCUCGGGUGUCAAGG
B4: ENSMUSG00000031028.626|Tub (ssRNA)
RNA: GGGAGUUCUACAGUCCGACGAUCGCUUCGAUAUCCGCAUGCUAUUAGGGUAAAUGAAAGUUAGUCCUGGCUCUCAUCACCACCUUUCCUAGCUCAUCACUGUGCCUUCUUUCUUCCCUAAGAAAGACAAUGCACCCCUCUCUUCUGUUCUCCUGCCCCUUCGCCCCCACUGAGGUCCAGGUAGAGCAGAUGAGGCUGAAAUGUAGAGUGUUCUAUAGAGCAUCUCAGUAGCAUAGAAGGAGAAGCCCAGCUCCAACCUCCUGGACCCCAUACUGGUGACCAGCUUGGUGAGGACAGGCAAAAUCUCUUGCGGUCGCACUAGUGUGGAAUUCUCGGGUGUCAAGG
B5: ENSMUSG00000004113.212|Cacna1b (ssRNA)
RNA: GGGAGUUCUACAGUCCGACGAUCGCUUCGAUAUCCGCAUGCUAGCUCAGAGCAGCACGGGGGCUUGUGUCUUAGGGACAUUGACAGUGUCCAUCAGCAUGUCAGAGAAGCAGCUGUAGUGCCCGUGUUUCUCCCUGAGUCAUGGGUUCUGAAGAAGCCAGAGCGGCACAAUGCGUGCUUGCAUGAGGCACUUUCAGCCUUUUUAAAUCUGACUCUCAGGGAUGGGAUGCCUGCCAAGUAGGGUGUAAUCUCUGUUGUGUUUUUAAAACAACAACAACAAAAUAAAACAAAAAAAAAAAACCUACUCUUGCGGUCGCACUAGUGUGGAAUUCUCGGGUGUCAAGG
B6: ENSMUSG00000061578.1091|Ksr2|55:59 (ssRNA)
RNA: GGGAGUUCUACAGUCCGACGAUCGCUUCGAUAUCCGCAUGCUACAACCAUGAAAAUAGAGGUUUGUAAUGUACAGAAGGCUGGGGGAGCUUUCAGGGCACACGCCAGUUAUGUACAGAUGUGAAGCUGAGGUCUGAAGGAAAUGGAGGAAGUAGGAAGAUCAGACUGGUUGAAUUAGAAGUCUGUCACUCUAGGUGCUAAGUGACCUUGGACCCAGUCAGUUCUUGGAUUUCUGUUGUAGCCCAGGCUAGCCUCGAACCCUUGAUCCUCCUGUUCCUGGUAGAGAAACAGCCACUAAAUGGUGCUCUUGCGGUCGCACUAGUGUGGAAUUCUCGGGUGUCAAGG
B7: ENSMUSG00000004113.162|Cacna1b (ssRNA)
RNA: GGGAGUUCUACAGUCCGACGAUCGCUUCGAUAUCCGCAUGCUAGGUUUUCAGUCACAACACUUUCACUGUUUGUCAUUUCUAUGUAGUUGAUCUAGAAAAAGCAGAAAUCAAAACAGGAAAGGAAAUGUUUGUGUAACUUUAAAAAAAAAGUCAACAUGUAGGAAGGUCUCCAUUUUGCAUUGUUUCUGUGUCUUGUAUGCAAUGUUCCUGUAUGUUUCUACCCUGCCUGGGAUGUCCCCAAUGACCCUGGCUCCUCUGCUCAACCAAGUGCCUGAUCUCUGGCUCUGAGCAUCGUGGAUGAGCUCUUGCGGUCGCACUAGUGUGGAAUUCUCGGGUGUCAAGG
B8: ENSMUSG00000029636.179|Wasf3 (ssRNA)
RNA: GGGAGUUCUACAGUCCGACGAUCGCUUCGAUAUCCGCAUGCUACCCCUCCUGAAGCACAGCUCUCUUCUCUCCUGUUGUCGGCACAUUUUCAAUUUUAAAAAGUACCUCACAAGAUAAACUUGAUUCAGCCAGUUGCCCGGGCAGAGACCUGACUUCCCCUCUCCUGCCCUGAUCCUUUUUACCAAAUGGCGAUUCCAUAGUCCUGGCUGAGGCAGGGGCUCAAAGUCCAGUGUCUGCUUUGCAAUUCUGGAAGGACAGCUGCUUAUUUAAAUAAGUCUGUGAUAUCCGCAGGCUUGGGUUACCUCUUGCGGUCGCACUAGUGUGGAAUUCUCGGGUGUCAAGG
B9: ENSMUSG00000061578.745|Ksr2 (ssRNA)
RNA: GGGAGUUCUACAGUCCGACGAUCGCUUCGAUAUCCGCAUGCUACAUCUCUGGCUCUUUGUUUCCACUCUGGCCCAAGUUUGAGUCUCCAUAUGGGCCCUUCCUGUCCUCAUGCCCUGCCUGUCUUCAUUCCACCCAUCCACCCUCCUAAGGAUUGGUCUUGUUCCGAGAGUGAUCCUGGUAACGCCAAGCCUCCCUCUGCCCCUGUGUUGGCUUCUGUGACGGACUACCACACACCAAGAGGUUUUUCACAGUGAAGAUGUAUGCUCUCACCAUCCUACAGAUGCAAAGACCAAACACAAAGUCUCUUGCGGUCGCACUAGUGUGGAAUUCUCGGGUGUCAAGG

Chain of TDP-43 (Q13148 whole entry): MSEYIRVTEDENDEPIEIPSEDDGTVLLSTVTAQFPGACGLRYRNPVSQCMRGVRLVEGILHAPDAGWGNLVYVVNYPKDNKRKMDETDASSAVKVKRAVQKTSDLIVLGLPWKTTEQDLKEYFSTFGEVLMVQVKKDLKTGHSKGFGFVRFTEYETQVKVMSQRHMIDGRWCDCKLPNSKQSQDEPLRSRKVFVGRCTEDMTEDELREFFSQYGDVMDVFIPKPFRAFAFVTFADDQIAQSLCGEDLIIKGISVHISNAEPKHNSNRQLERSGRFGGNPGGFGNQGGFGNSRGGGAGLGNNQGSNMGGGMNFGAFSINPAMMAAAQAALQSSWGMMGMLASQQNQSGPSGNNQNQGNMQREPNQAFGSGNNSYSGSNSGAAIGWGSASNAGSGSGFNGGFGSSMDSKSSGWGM

The experiment deals with TDP-43 (Homo sapiens, UniProt Q13148 1-414). Put plainly: RNA Bind-n-Seq with designed 260-mer pool; 25 mM Tris-HCl, 150 mM KCl, 3 mM MgCl2, BSA (printed 500 mg/mL), 20 units/mL SUPERase IN; pH not stated; 500 nM RNA pool, 1 h, 4 C; TDP-43 5, 50, 500 nM; high values mean tight binding. The settings on record: protein: recombinant; tags: SBP (GST cleaved off with PreScission; pGEX-GST-SBP). The method, boiled down:
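Binding (R) is the ratio of each oligo's mapped-read-normalized abundance in the bound fraction to its abundance in the input. To obtain it, SBP-tagged recombinant TDP-43 (5, 50 or 500 nM) on streptavidin beads was incubated with 500 nM of an in vitro-transcribed 260-nt 3′ UTR oligo pool for 1 h at 4 °C in 25 mM Tris-HCl, 150 mM KCl, 3 mM MgCl2, BSA and SUPERase IN. The RNA retained after washing was released with biotin, then reverse transcribed, amplified by PCR and sequenced.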
With B1, the binding signal is 2.82 R (bound/input frequency ratio). Take B2: the binding signal is 1.67 R (bound/input frequency ratio). For B3 the value was 0.917 R (bound/input frequency ratio). For B4 the value was 0.915 R (bound/input frequency ratio). Turning to B5, the binding signal was 0.697 R (bound/input frequency ratio). For B6 the value was 0.848 R (bound/input frequency ratio); for B7, 1.13 R (bound/input frequency ratio); for B8, 0.495 R (bound/input frequency ratio). For B9 the value was 1.1 R (bound/input frequency ratio).
